The values that follow come from ChEMBL document CHEMBL3988442, “University of Dundee, Small-Polar-MMV Screening Library” (2021).

In the test the target is AMP-activated protein kinase, AMPK (Homo sapiens) (UniProt P54646+O43741+P54619+Q9UGJ0+Q9Y478+Q13131+Q9UGI9). Nature of the test: AMP-dependent Kinase enzyme assay. An in vitro enzyme assay that detects ADP turnover that is directly proportional to AMPK activity. This uses naive AMPK that is activated during the assay with MK-8722. The class given is functional. The following applies: 30 µM. On the set-up: scale not given: direction of the effect not stated beside the values.
Take `CCn1cnnc1CCNc1nc(C)cc(C)c1C#N`: the Percent Effect is -7.29%.

As for `CCCN1CCC(N(C)C(=O)c2cc(C)nc3cc(F)ccc23)CC1`, the Percent Effect is -6.76%.

For `CNC(=O)C1CN(C(=O)Cc2ccc(OC)cc2)Cc2cn(C)nc21` (stereo unspecified), the Percent Effect was -3.48%.

Consider `CC1(C)OC(=O)N(CCCC(=O)c2ccc(F)cc2)C1=O`, for which the Percent Effect was -8.28%.

`CC(C)N(Cc1ccccn1)C(=O)CN(C)C(=O)c1cccs1`: the Percent Effect came to 10.8%.

With `COc1ncccc1C(=O)NCCn1cnc(C)cc1=O`, the Percent Effect is -2.02%.

Take `Cc1nc(COC(=O)c2cccc3c2OCCO3)no1`: the Percent Effect is -12.1%.

Regarding `O=C(CC1C=CCC1)N1CCc2ncnc(NCc3ccon3)c2CC1` (stereo unspecified), the Percent Effect stood at 21.6%.

For `O=C(NC1CC1)c1cnc2n1CCCC2`, the Percent Effect is -4.04%.

On to `Cc1cc(N(C)CC2COc3ccccc3O2)nc(N)n1` (stereo unspecified), for which the Percent Effect amounted to 2.34%.

In the case of `COc1ccc(CN(C)Cc2c(C)noc2C)c(Br)c1OC`, the Percent Effect was 2.55%.

For the molecule `CNC(=O)C1(C)CN(S(=O)(=O)c2cccc(OC)c2)CCO1` (stereo unspecified), the Percent Effect worked out at 4.63%.

For the molecule `CN(Cc1ncnn1C1Cc2ccccc2C1)C1CCS(=O)(=O)C1` (stereo unspecified), the Percent Effect was found to be 1.61%.

On to `COc1c(C2CCCN2CC(=O)Nc2nccs2)c(C)nn1C` (stereo unspecified), for which the Percent Effect worked out at 7.38%.

In the case of `CC(CNC(=O)CCCn1cncn1)N1CCc2ccccc2C1` (stereo unspecified), the Percent Effect turned out to be 14.6%.

For the molecule `c1cnn(C2CN(c3nc(-c4ccncc4)nc4c3CCC4)C2)c1`, the Percent Effect was 1.13%.

In the case of `CCn1cc(-c2cc(C(=O)N3CCOCC3)c3cc(Cl)ccc3n2)cn1`, the Percent Effect turned out to be 11.8%.

Turning to `O=C(c1cnn[nH]1)N(Cc1ccncc1)CC1CCCO1` (stereo unspecified), the Percent Effect is -5.18%.

As for `CSCCC(=O)N1CCN(CC(C)(C)O)CC1`, the Percent Effect is -5.46%.

For the molecule `O=C(NC1CCCC1)N1C[C@H]2CN(c3ccncc3)C[C@@]2(C(=O)O)C1`, the Percent Effect worked out at 9.08%.

With `c1ccc(C2Cn3ccnc3CN2Cc2ncc[nH]2)cc1` (stereo unspecified), the Percent Effect amounted to 11.3%.
